One experiment relates to Fibrinogen (Alexa647-labelled). Kind of experiment: fibrinogen binders on compound microarrays, profiling panel, artefact control for SMM control-protein annotation, biochemical, small-molecule microarray, 635/667 nm fluorescence (AID 1131).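 Also: z-score merges 667 nm fluorescence with per-spot signal-to-noise over triplicate slides.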 The conditions noted are these: fibrinogen-A647 binding fluorescence, higher = more signal.
Sequence of Follistatin (Homo sapiens) (P19883 whole entry, looked up): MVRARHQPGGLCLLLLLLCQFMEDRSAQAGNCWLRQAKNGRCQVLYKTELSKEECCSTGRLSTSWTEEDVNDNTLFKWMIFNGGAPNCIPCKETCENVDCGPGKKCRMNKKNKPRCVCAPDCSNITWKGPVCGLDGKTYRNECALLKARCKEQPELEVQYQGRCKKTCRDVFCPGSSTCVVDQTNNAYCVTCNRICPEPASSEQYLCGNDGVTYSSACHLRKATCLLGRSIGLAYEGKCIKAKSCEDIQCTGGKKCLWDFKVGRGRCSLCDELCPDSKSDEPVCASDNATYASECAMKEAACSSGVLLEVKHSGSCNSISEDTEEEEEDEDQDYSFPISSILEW
In turn, `COc1ccc(C#Cc2ccc3c(c2)[C@]2(C(=O)N3)[C@H](C(=O)O)[C@H]3C(=O)O[C@H](c4ccccc4)[C@H](c4ccccc4)N3[C@@H]2c2ccc(OCCO)cc2)cc1` returned a composite z-score of 0.836.

On to `COCC1=C([C@H](O)CCc2ccccc2)[C@H](CO)[C@@H]2C(=O)N(C)C(=O)[C@@H]2C1`, for which the composite z-score is -0.114.

In turn, `CC(C)(C)N1CC=CC23O[C@@H]4C=CCCOC(=O)C4[C@H]2C(=O)N(CCCO)[C@@H]3C1=O` (stereo partly specified) had a composite z-score of -1.66.

As for `O=C1O[C@H](c2ccccc2)[C@H](c2ccccc2)N2[C@H]1[C@@H](C(=O)N1CCCCCCC1)[C@]1(C(=O)Nc3ccccc31)[C@H]2c1ccc(O)cc1`, the composite z-score came out at 0.514.

For `COC(=O)[C@]1(Cc2ccccc2CN=[N+]=[N-])N=C(c2ccc(OCCCO)cc2)O[C@@H]1c1ccccc1CN=[N+]=[N-]`, the composite z-score is 0.518.

With `O=C1c2ccccc2[C@](Cc2ccccc2I)(C(=O)NCC(F)(F)F)[C@H](c2ccc(CO)cc2)N1Cc1ccccc1`, the composite z-score turned out to be 0.97.

`NC(=O)NCC#Cc1ccc2c(c1)[C@]1(C(=O)N2)[C@H](c2ccc(OCCO)cc2)N2[C@H](c3ccccc3)[C@H](c3ccccc3)OC(=O)[C@H]2[C@@H]1C(=O)N1CCCCCCC1` yielded a composite z-score of 0.41.

`N#Cc1ccc(NN2C(C(O)c3ccco3)C=CC3C(=O)N(c4ccccc4)C(=O)C32)cc1` (stereo unspecified) displayed a composite z-score of 0.251.

Another experiment has as its target Follistatin (Homo sapiens) (UniProt P19883). Kind of experiment: follistatin binders on small-molecule microarrays, primary screen, biochemical, small-molecule microarray, 635/667 nm fluorescence (AID 1132). The conditions noted are these: FST binding, 635 nm fluorescence, higher = more signal.
On to `CCCCC(O)C1C=CC2C(=O)N(Cc3ccccc3)C(=O)C2N1n1cnnc1` (stereo unspecified), for which the composite z-score worked out at 0.457.

`COCCCNC(=O)[C@@]1(C)c2ccccc2C(=O)N(c2ccc(C)cn2)[C@H]1c1ccc(CO)cc1` had a composite z-score of -0.0423.

As for `CCCC=C(CCC)[C@@H](NS(=O)(=O)c1cccc2cccnc12)c1ccc(C(=O)OC)cc1`, the composite z-score was 1.31.

On to `COc1ccccc1CN1C(=O)c2ccccc2[C@](Cc2ccccc2I)(C(=O)NCCN2CCOCC2)[C@@H]1c1ccc(CO)cc1`, for which the composite z-score stood at 1.41.

Consider `C=C(COC)/C(=C/C[C@@H](OC(=O)c1ccncc1)c1cccc(OCCO)c1)c1cc(C(=O)OC)ccc1OC`, for which the composite z-score is 1.42.

`C=CCNC(=O)[C@@H]1[C@H]2C(=O)O[C@H](c3ccccc3)[C@H](c3ccccc3)N2[C@H](c2ccc(O)cc2)[C@@]12C(=O)Nc1ccc(C#CCCO)cc12` showed a composite z-score of -0.773.

In turn, `COCCCNC(=O)[C@]1(Cc2ccccc2)N=C(c2ccc(OCCCO)cc2)O[C@@H]1c1ccccc1N=[N+]=[N-]` yielded a composite z-score of 1.25.

In the case of `COC(=O)C(CC#Cc1ccc2c(c1)[C@]1(C(=O)N2)[C@H](c2ccccc2OCCO)N2[C@H](c3ccccc3)[C@H](c3ccccc3)OC(=O)[C@H]2[C@@H]1C(=O)Nc1nc2ccccc2s1)C(=O)OC`, the composite z-score is 1.11.

On to `CCOC(=O)C[C@H]1[C@H](OC(=O)c2cc3ccccc3oc2=O)[C@@H](NC(=O)c2ccc3ccccc3n2)c2cc(OCCCO)ccc2N1C(=O)c1ccc2ccccc2n1`, for which the composite z-score turned out to be 0.99.

Take `NCCCCCCNC(=O)[C@H]1C[C@H]2C(=O)N3CCC[C@H]3C(=O)N2[C@H]1c1ccc(O)cc1`: the composite z-score worked out at 1.36.

As to `C=CCOC(=O)[C@@H]1[C@H]2C(=O)O[C@H](c3ccccc3)[C@H](c3ccccc3)N2[C@H](c2ccc(OCCOC(=O)[C@@H]3C[C@@H]4C(=O)N[C@@H](CCCCNC(C)=O)C(=O)N4[C@@H]3c3ccc(O)cc3)cc2)[C@@]12C(=O)Nc1ccc(I)cc12`, the composite z-score stood at 1.41.

In turn, `COc1ccc([Si](C)(C)[C@@H]2[C@@H](CCO)O[C@]3(C(=O)N(Cc4ccccc4)c4ccc(N5C(=O)COc6ccccc65)cc43)[C@H]2C)cc1` yielded a composite z-score of 0.197.

Compound `CN1C(=O)C2C=CC(C(O)c3cccc4ccccc34)N(NC(=O)OC(C)(C)C)C2C1=O` (stereo unspecified) registered a composite z-score of 0.435.

Turning to `COc1ccc(C(=O)Nc2ccc3c(c2)[C@]2(O[C@@H](CCO)[C@H]([Si](C)(C)c4ccc(OC)cc4)[C@H]2C)C(=O)N3Cc2ccccc2)cc1`, the composite z-score was determined as 1.39.

Take `O=C1c2ccccc2[C@](Cc2ccccc2I)(C(=O)NC2CC2)[C@H](c2ccc(CO)cc2)N1Cc1ccccc1Cl`: the composite z-score stood at 1.23.

The compound `COC(=O)C(CC#Cc1ccc2c(c1)[C@]1(C(=O)N2)[C@H](c2ccc(O)cc2)N2[C@H](c3ccccc3)[C@H](c3ccccc3)OC(=O)[C@H]2[C@@H]1C(N)=O)C(=O)OC` yielded a composite z-score of -2.01.

Take `CC(C)CNC(=O)[C@@]1(C)c2ccccc2C(=O)N(Cc2ccccc2)[C@H]1c1ccc(CO)cc1`: the composite z-score is -0.976.

For `COC(=O)C(CC#Cc1ccc2c(c1)[C@]1(C(=O)N2)[C@H](c2ccc(OCCO)cc2)N2[C@H](c3ccccc3)[C@H](c3ccccc3)OC(=O)[C@H]2[C@@H]1C(=O)O)C(=O)OC`, the composite z-score is 0.915.
